This note sets out measurements from PubChem BioAssay (NCI).

Values joined by “and” are separate entries in the source; they are usually repeats but may differ in a detail not shown here. Identical values can stand only once. Compounds without any hit were thinned out: in the full panel of roughly 83,000, 20% have a hit.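 The endpoint reported here, percent growth, reads 100 for growth as untreated, 0 for no net growth and -100 for all cells dead.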 Active and inactive are the calls of the source. How the source made its calls: active means growth percent below 10; inactive means the rest.

Among the test systems are SR leukemia; RPMI-8226 leukemia; OVCAR-8 ovarian; OVCAR-5 ovarian; OVCAR-4 ovarian; IGROV1 ovarian; OVCAR-3 ovarian; HS 578T breast; NCI/ADR-RES ovarian; SK-OV-3 ovarian.
Common to all, as to assay: NCI-60 one-dose screen, 48 h (100 = growth as untreated, 0 = no growth, -100 = all killed)
Conditions in all cases: 10 µM unless noted

On to `CCOC(=O)Nc1nc2ccccc2[nH]1`, for which the growth was 98.9% (inactive) in the experiment on SR leukemia; 97.3% (inactive) and -1.09% (active) with RPMI-8226 leukemia; 97.7% (inactive) and 50.6% (inactive) in the experiment on OVCAR-8 ovarian; 109% (inactive) and 58.4% (inactive) with OVCAR-5 ovarian; 111% (inactive) and 83% (inactive) with OVCAR-4 ovarian; 114% (inactive) and 39.3% (inactive) in the experiment with IGROV1 ovarian. In addition, the growth is 122% (inactive) and 1.16% (active) in the experiment with OVCAR-3 ovarian; 11.2% (inactive) in the experiment on HS 578T breast; 104% (inactive) and 3.49% (active) with NCI/ADR-RES ovarian.
Regarding `c1ccc(N(c2ccccc2)c2ccccc2)cc1`, the growth in the experiment with SR leukemia was 79.3% (inactive); with RPMI-8226 leukemia, 100% (inactive); in the experiment on OVCAR-8 ovarian, 97.5% (inactive); in the experiment with OVCAR-5 ovarian, 104% (inactive); in the experiment on OVCAR-4 ovarian, 114% (inactive); in the experiment with IGROV1 ovarian, 104% (inactive). Further, the growth in the experiment with OVCAR-3 ovarian was 112% (inactive); with HS 578T breast it was 110% (inactive); in the experiment on NCI/ADR-RES ovarian it was 105% (inactive).
Regarding `CCN(CC)CCc1nc(-c2ccccc2)no1`, the growth with RPMI-8226 leukemia is 60.9% (inactive) and 98.7% (inactive); in the experiment with OVCAR-8 ovarian, 83.9% (inactive) and 94.4% (inactive); with OVCAR-5 ovarian, 98.6% (inactive) and 114% (inactive); in the experiment with OVCAR-4 ovarian it was 76.7% (inactive) and 103% (inactive); with SK-OV-3 ovarian, 98.2% (inactive) and 99.6% (inactive); in the experiment with IGROV1 ovarian, 78.7% (inactive) and 112% (inactive). The growth in the experiment on OVCAR-3 ovarian was 73.2% (inactive) and 112% (inactive); in the experiment on HS 578T breast, 98% (inactive); with NCI/ADR-RES ovarian, 89.8% (inactive) and 99.4% (inactive).
Consider `Cc1c(Cl)cccc1NCN1C(=O)c2ccccc2C1=O`, for which the growth is 105% (inactive) with RPMI-8226 leukemia; 99.8% (inactive) in the experiment on OVCAR-8 ovarian; 107% (inactive) with OVCAR-5 ovarian; 108% (inactive) in the experiment with OVCAR-4 ovarian; 116% (inactive) in the experiment on IGROV1 ovarian; 114% (inactive) in the experiment on OVCAR-3 ovarian. The growth in the experiment on HS 578T breast was 118% (inactive); in the experiment on NCI/ADR-RES ovarian it was 110% (inactive).
`COc1ccc(-c2cn[nH]c2-c2cc(OC)c(OC)c(OC)c2)cc1N`: the growth in the experiment with SR leukemia is 12% (inactive) and 19.5% (inactive); with OVCAR-8 ovarian it was 21.3% (inactive) and 12.9% (inactive); with OVCAR-5 ovarian, 46% (inactive) and 48.7% (inactive); with OVCAR-4 ovarian, 47.6% (inactive) and 38.8% (inactive); with SK-OV-3 ovarian, 23% (inactive) and 36.5% (inactive); with IGROV1 ovarian, 37.2% (inactive) and 15.6% (inactive). Also, the growth is -7.09% (active) and -1.14% (active) in the experiment with OVCAR-3 ovarian; 39.5% (inactive) and 40% (inactive) with HS 578T breast; -5.9% (active) and 4.84% (active) in the experiment with NCI/ADR-RES ovarian.
Turning to `O=C(O)CCCCc1ccc([N+](=O)[O-])cc1`, the growth with SR leukemia was 105% (inactive) and 89.5% (inactive); in the experiment with OVCAR-8 ovarian it was 114% (inactive) and 102% (inactive); with OVCAR-5 ovarian it was 116% (inactive) and 89.9% (inactive); in the experiment with OVCAR-4 ovarian it was 101% (inactive) and 106% (inactive); in the experiment on SK-OV-3 ovarian, 109% (inactive) and 106% (inactive); in the experiment on IGROV1 ovarian, 98.1% (inactive) and 95.9% (inactive). Further, the growth in the experiment on OVCAR-3 ovarian is 106% (inactive) and 121% (inactive); in the experiment with HS 578T breast, 127% (inactive) and 104% (inactive); in the experiment with NCI/ADR-RES ovarian, 101% (inactive) and 107% (inactive).
Take `CCOc1ccc2nc3cc(N)ccc3c(N)c2c1`: the growth with RPMI-8226 leukemia is 113% (inactive) and 86.4% (inactive); with OVCAR-8 ovarian, 28.9% (inactive) and 29.6% (inactive); with OVCAR-5 ovarian, 94.1% (inactive) and 99.6% (inactive); with OVCAR-4 ovarian, 56.6% (inactive) and 49.2% (inactive); with SK-OV-3 ovarian, 61% (inactive) and 76.5% (inactive); with IGROV1 ovarian, 69.9% (inactive) and 99.4% (inactive). In addition, the growth with OVCAR-3 ovarian is 35.3% (inactive) and 22.8% (inactive); in the experiment on HS 578T breast, 28.8% (inactive); with NCI/ADR-RES ovarian, 88.4% (inactive) and 71.8% (inactive).
As for `CN1CCN(C2CCN(C(=O)Nc3cc(Oc4ccc(NC(=O)C5(C(=O)Nc6ccc(F)cc6)CC5)c(F)c4)ccn3)CC2)CC1`, the growth was -22.9% (active) and 58.4% (inactive) in the experiment with SR leukemia; -55% (active) and 91.6% (inactive) in the experiment on OVCAR-8 ovarian; -10.9% (active) and 94.3% (inactive) in the experiment with OVCAR-5 ovarian; -5.41% (active) and 83.2% (inactive) in the experiment with OVCAR-4 ovarian; -51.1% (active) and 74.6% (inactive) in the experiment on SK-OV-3 ovarian; -58.6% (active) and 55.3% (inactive) with IGROV1 ovarian. Moreover, the growth in the experiment with OVCAR-3 ovarian is 2.87% (active) and 108% (inactive); in the experiment on HS 578T breast, 56.7% (inactive); with NCI/ADR-RES ovarian, 13.3% (inactive) and 99.5% (inactive).
With `Cc1ccc(NCSc2ccc(Cl)cc2)cc1`, the growth with SR leukemia is 62.5% (inactive) and 67.7% (inactive); with OVCAR-8 ovarian, 97.3% (inactive) and 93.2% (inactive); with OVCAR-5 ovarian, 106% (inactive); in the experiment with SK-OV-3 ovarian, 96.2% (inactive) and 97% (inactive); in the experiment on IGROV1 ovarian, 103% (inactive) and 80.7% (inactive); with OVCAR-3 ovarian, 71.6% (inactive) and 78.9% (inactive). Besides, the growth in the experiment on HS 578T breast is 93.7% (inactive) and 102% (inactive); in the experiment on NCI/ADR-RES ovarian, 88% (inactive) and 95.8% (inactive).
As for `Nc1ccccc1SC1CC(=O)N(c2cccc3ccccc23)C1=O` (stereo not given), the growth in the experiment with SR leukemia was 88% (inactive); with OVCAR-8 ovarian, 92.2% (inactive); in the experiment with OVCAR-5 ovarian it was 101% (inactive); in the experiment with OVCAR-4 ovarian, 93.6% (inactive); in the experiment on IGROV1 ovarian, 99.1% (inactive); in the experiment with OVCAR-3 ovarian, 101% (inactive). The growth in the experiment on HS 578T breast was 97.9% (inactive); in the experiment on NCI/ADR-RES ovarian, 96.1% (inactive).
Turning to `O=C(CN1CCN(c2cc3c(cc2F)c(=O)c(C(=O)O)cn3C2CC2)CC1)Nc1ccc(Cl)cc1`, the growth in the experiment on SR leukemia is 71.1% (inactive) and 71.4% (inactive); in the experiment on OVCAR-8 ovarian, 78.8% (inactive) and 95% (inactive); with OVCAR-5 ovarian it was 105% (inactive) and 96% (inactive); in the experiment with OVCAR-4 ovarian, 85.3% (inactive) and 83.2% (inactive); in the experiment with SK-OV-3 ovarian, 63.4% (inactive) and 82.2% (inactive); with IGROV1 ovarian it was 93.8% (inactive) and 97.3% (inactive). The growth with OVCAR-3 ovarian is 94.4% (inactive) and 102% (inactive); with HS 578T breast, 87.7% (inactive) and 93.6% (inactive); in the experiment on NCI/ADR-RES ovarian it was 101% (inactive) and 96.9% (inactive).
Take `CN1C(=O)C(N=Nc2ccc([N+](=O)[O-])cc2)SC1=S` (stereo not given): the growth in the experiment with RPMI-8226 leukemia was 32.7% (inactive) and 10.8% (inactive); with OVCAR-8 ovarian it was 70.7% (inactive) and 72.4% (inactive); in the experiment with OVCAR-5 ovarian, 56.2% (inactive) and 51.5% (inactive); in the experiment on OVCAR-4 ovarian, 65.8% (inactive) and 76.7% (inactive); with SK-OV-3 ovarian, 66.6% (inactive) and 69.2% (inactive); with IGROV1 ovarian, 56.7% (inactive) and 71.7% (inactive). Also, the growth in the experiment with OVCAR-3 ovarian was 59.3% (inactive) and 62.7% (inactive); in the experiment on HS 578T breast it was 72.6% (inactive) and 71% (inactive); with NCI/ADR-RES ovarian, 45.7% (inactive) and 15.5% (inactive).
